Only a selection was taken, and hits are over-represented in it overall.
KDM5B inhibitor: inhibitors of human KDM5B histone demethylase; Potency, µM (doses to about 57.7 µM), actives largely listed as inhibitors; KDM5B demethylase, FDH-coupled NADH fluorescence (FDH is formaldehyde dehydrogenase); 220,000 compounds, 2.6% hits; active means well fitted inhibition curve with a large enough effect; further: nearly all actives have a fitted effect of over 70% in size
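Coupled FDH/NAD⁺ fluorescence readout. KDM5BΔAP 200 nM final; compound titration, 10 min RT preincubation; substrate mix 12.5 µM H3K4me3, 25 µM 2-OG, 50 µM Fe(II), 100 µM ascorbate, 0.25 mM NAD⁺, 0.25 U/mL FDH; ΔRFU over 30 min.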
Hits are given with their value; n = inactive.

SMILES | KDM5B inhibitor
Cc1noc2c(N(C)C)cc(-c3ccc(F)cc3)nc12 | n
O=C(Cc1cccc(F)c1)NCC1COc2ncncc2C(=O)N1Cc1ccccc1 (stereo not given) | 28µM
Cc1noc(C)c1C1CCCN1Cc1cn(-c2ccccc2)nn1 (stereo not given) | n
O=C(CCC(=O)OCc1ccccc1F)Nc1ccc2c(c1)oc1ccccc12 | n
Cc1ccc(-c2nocc2CCC(=O)NCc2ccc(Cl)cc2)cc1 | n
Cc1cc(N2CCCCC2)nc(Nc2ccc(NC(=O)Cc3ccccc3)cc2)n1 | n
Fc1ccc(Cc2noc(-c3ccc(NCCCn4ccnc4)nc3)n2)cc1 | n
Cc1cc(NC(=O)Cn2ccn3nc(-c4ccccc4)c(CO)c3c2=O)n[nH]1 | n
O=C(c1ccoc1)N1CCC(Oc2cccnc2)C1 (stereo not given) | n
Cc1ccc(-c2c3c(nc4sc5c(c24)CCCC5)CC(C)(C)CC3=O)cc1 | n
COc1cccc(OC)c1C(=O)Nc1cccc(-c2cn3ccsc3n2)c1 | n
O=C(c1ccccn1)N1CCC(Oc2cccnc2)C1 (stereo not given) | n
Cc1cccc(C(=O)N2CCC(Cc3nncn3CC3CC3)CC2)c1 | n
CNCCN1C(=O)CC[C@H]2CN(c3nc4cc(C)ccc4o3)CC[C@H]21 | n
CC(Cc1cccnc1)NC(=O)c1cc(COc2c(F)cccc2F)on1 (stereo not given) | n
O=C(NCc1ccc(F)cc1Cl)c1noc(-c2ccc3c(c2)OCO3)n1 | 32µM
CC(C)c1cc(C(N)=O)c(NC(=O)Cc2c(F)cccc2Cl)s1 | n
CCCn1c(C)cnc1CC1CCCN(C(=O)Cc2cccc(F)c2)C1 (stereo not given) | n
CC(=O)Nc1cccc(-c2nc(-c3c(C)noc3C)cc3cc(C)oc23)c1 | 35µM
COCCCNc1ccnc(-c2nnc(C)n2-c2ccccc2)c1 | n
Cc1cc(=O)n(CC(=O)N[C@@H]2CCOC[C@H]2Oc2ccccn2)nc1C | n
O=C(O)c1cc(Cl)c(Cl)[nH]1 | n
CCC(=O)Nc1c(-c2cc(=O)oc3ccc(Cl)cc23)oc2ccccc12 | n
N#Cc1cccc(COC(=O)c2ccccc2SCc2ccco2)c1 | n
N#Cc1cccc(-c2n[nH]c3c2CC(=O)N(Cc2ccccc2)C3)c1 | n
SMILES | KDM5B inhibitor
COc1ccc(-c2noc(-c3cccc(OCC(=O)N4CCN(c5ccccc5)CC4)c3)n2)cc1 | n
COc1ccccc1NC(=O)Nc1nc(CC(=O)NCC(C)C)cs1 | n
c1ccc(-c2cccc(-n3ccnc3-c3cc4n(n3)CCCNC4)c2)nc1 | n
COc1ncccc1CNC(=O)Nc1ccc(Br)c(C)c1 | n
Cn1nccc1CN1CCC2(CC1)CC(=O)c1ccccc1O2 | 28.2µM
O=C(NCc1nnc2c(-c3nc(C4CC4)no3)cccn12)C1CCC1 | 28µM
CCNc1ncnc2c1CN(C1CCCNCC1)C(=O)CN2C (stereo not given) | n
COc1cncc(Nc2ncc(-c3cccc(N(C)C)c3)c3c2OCC3)c1 | 31.6µM
O=C1/C(=C/c2cccs2)CSc2ccccc21 | n
O=C(NCc1ccc(Br)cc1)c1n[nH]c2c1CCCC2 | n
O=C(c1cccc2[nH]ccc12)N1CCC(n2cc(-c3nc(-c4ccccc4)no3)nn2)C1 (stereo not given) | 25µM
COC(=O)CNC(=O)c1cc(-c2ccc(Cl)nc2)nc2c1cnn2C | 79.4µM
CCNc1ncnc2sc3c(c12)CCN(Cc1ccc[nH]1)C3 | 28µM
c1ccc(Cn2cc(CN3CCCOCC3)c(-c3cc4ccccc4o3)n2)cc1 | n
Cc1ccc([C@H]2CN(C(=O)CCc3c(C)nc4ncnn4c3C)C[C@@H]2N)o1 | n
COc1ccc(-c2ccc3ncc(Nc4ccnc(N5CCOCC5)c4)n3n2)cn1 | n
O=C(NCc1ccc(F)cc1)c1nc(-c2cccc(C(F)(F)F)c2)c2ccccn12 | n
Cc1ccc(Nc2ncncc2-c2nc(-c3ccccc3)no2)c(C)c1 | n
Fc1ccc(-c2nnc3ccc(NC4CCC4)nn23)nc1 | n
Cc1ccc(NC(=O)N2CCCC(Cn3cnc4cccnc43)C2)c(C)c1 (stereo not given) | n
O=C(CC1C(=O)NCCN1Cc1ccc(-c2ccccc2)cc1)NC(CO)CO (stereo not given) | 20µM
COc1ccc(NC(=O)c2cc(=O)c3ccc(C)c(C)c3o2)cc1 | n
CCOc1ccc(-n2ccn3c(SC(CC)C(=O)Nc4cc(C)ccc4C)nnc3c2=O)cc1 (stereo not given) | n
CSCCC(NC(=O)c1ccc2ccccc2n1)C(=O)NC1CC1 (stereo not given) | n
COc1cc2c(cc1OC)C(C[C@H]1CN(C(=O)c3ccco3)CC[C@H]1CC(=O)O)=NCC2 | 28.2µM
SMILES | KDM5B inhibitor
CN(C)S(=O)(=O)NC(=O)c1cc(Br)ccc1F | n
COCC(=O)N[C@H]1CC[C@]2(C)CC[C@@H]([C@H](C)C(=O)NCc3cccs3)[C@H](O)[C@H]2[C@@H]1C | n
Cc1ccc2c(C)c(CCC(=O)NC3CCN(C)CC3)c(=O)oc2c1 | n
Cn1nc(C(C)(C)C)cc1NC(=O)c1ccccc1F | n
Cc1cc(C[C@@H]2COC[C@@H]2NC(=O)CCc2ccc(=O)[nH]n2)on1 | n
Cn1nccc1OCc1cn2c(=O)n(C)cc(-c3cccc(OCc4ccccc4)c3)c2n1 | 40µM
CCNC(=O)NC(=O)C(C)Sc1nc2ccccc2o1 (stereo not given) | n
CC(=O)N1CCc2c(c3ccccc3n2C)C1 | 25µM
COc1ccccc1C(=O)COC(=O)Cc1coc2cc3c(cc12)CCC3 | n
COc1ccc(C)cc1NC(=O)N1CCCC2(C1)Nc1cccnc1NC2=NC1CCCC1 (stereo not given) | 28µM
O=C(CSc1nnc2ccccn12)N1CCN(Cc2cccc(Cl)c2)CC1 | n
CCN(CC)C(=O)C1=C(C)NC(=O)NC1c1ccc(C(=O)OC)cc1 (stereo not given) | n
N#CC1CCN(C(=O)c2nc(-c3ccccc3)c3ccccn23)CC1 | 35µM
COc1cccc(N2C(=O)NC(=NC3CCCCC3)C23CCCN(Cc2ccc(N(C)C)cc2)C3)c1 (stereo not given) | n
Cn1c(CNC(=O)C2(C)CCCCC(=O)N2)nc2ccccc21 (stereo not given) | n
N#Cc1c(N)n[nH]c1CCCNC(=O)c1cn(Cc2ccccc2)nc1-c1cccnc1 | n
CC(C)(C)c1ccc(C(=O)N/N=C/c2cccc3ccccc23)cc1 | n
Cn1cc(CNC(=O)C[C@@H]2C[C@H]3O[C@H](CNC(=O)NCc4ccccc4)[C@@H](O)[C@H]3O2)cn1 | n
O=C1CC(c2ccc(Cl)cc2Cl)c2c(n3c(nc4ccccc43)[nH]c2=O)N1 (stereo not given) | n
Cn1nccc1CN1CCC2(CC1)COc1ccccc1NC2=O | n
CCn1c(SCC(=O)c2ccc(Cl)s2)nnc1-c1ccc(OC)cc1 | n
CCN(CC)C(CNC(=O)c1ccc(=O)n(CCOC)n1)c1ccccc1 (stereo not given) | n
COc1ccc(-c2cnc3n[nH]c(-c4ccc5c(c4)OCO5)c3n2)cc1 | n
O=C(NCC1CC1)c1cc2n(n1)CC(c1ccc(Cl)cc1)OC2 (stereo not given) | n
COc1ccc(N2CC3CCC(C2)N3Cc2cccc(-c3ccsc3)c2)cc1 | n
SMILES | KDM5B inhibitor
Cc1cc(C[C@@H]2COC[C@@H]2NC(=O)c2cc(-c3ccccc3O)n[nH]2)on1 | n
CCc1nc(C)cc(-c2cc(OC)c(OC)c(OC)c2)n1 | 25.1µM
O=C(c1ccccc1)N1CCCC2(C1)Nc1cccnc1NC2=NC1CCCC1 (stereo not given) | 28µM
CN1/C(=C\C(=O)CN2CCN(C(c3ccccc3)c3ccccc3)CC2)C(C)(C)c2ccccc21 | n
CCN1C(=O)COc2ccc(NC(=O)c3oc4cc(C)cc(C)c4c3C)cc21 | n
Cc1noc(C)c1COc1ccc(C(=O)Nc2ccccc2)cc1 | n
